We go through 16 compounds from PubChem BioAssay (NCATS).

A short description of experiment [1]: Primary qHTS for inhibitors of nuclear receptor binding SET domain protein 2 (NSD2) in an RCH-ACV wild type WT cells (2C) (AID 1645877). Also: nearly all actives have a fitted effect of over 70% in size. Also: potency is read from the fitted curve at half-maximal effect. As to activity change, negative = cell killing: % is scaled to controls: 0 for no effect and ±100 for the full control effect.
For experiment [2], the target named is Glutathione peroxidase 1 (Homo sapiens) (UniProt P07203). Nature of the experiment: Primary qHTS Assay for Inhibitors of Recombinant Selenoprotein Glutathione Peroxidase 1 (GPX1) (AID 1845191). Also: nearly all actives have a fitted effect of over 65% in size. As to activity, negative = inhibition: % is scaled to controls: 0 for no effect and ±100 for the full control effect. Put shortly: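 GR-coupled assay: compounds preincubated 30 min at room temperature with GPX1, then reaction started with CHP; final 10 nM GPX1, 1 mM GSH, 0.5 mM CHP, 0.5 mM NADPH, 100 nM GR, 0.01% BSA, pH 7.5 Tris buffer. NADPH fluorescence (340/450 nm) read at 0 and 15 min.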
Sequence of Glutathione peroxidase 1 (Homo sapiens) (P07203 whole entry, looked up): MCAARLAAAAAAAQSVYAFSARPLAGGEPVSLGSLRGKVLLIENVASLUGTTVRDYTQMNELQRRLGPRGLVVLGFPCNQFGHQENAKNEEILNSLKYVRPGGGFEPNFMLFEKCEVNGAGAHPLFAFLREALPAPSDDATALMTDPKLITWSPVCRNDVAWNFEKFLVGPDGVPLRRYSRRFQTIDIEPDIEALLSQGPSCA

In experiment [3] the target is Phospholipid hydroperoxide glutathione peroxidase GPX4 (Homo sapiens) (UniProt P36969). In words: Primary qHTS Assay for Inhibitors of Recombinant Selenoprotein Glutathione Peroxidase 4 (GPX4) (AID 1845192). Also: nearly all actives have a fitted effect of over 65% in size. As to activity change, negative = inhibition: series mostly up to about 50 µM; % is scaled to controls: 0 for no effect and ±100 for the full control effect. Put shortly:
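GR-coupled assay: recombinant GPX4 preincubated 30 min with compound at room temperature; final 200 nM GPX4, 1 mM GSH, 0.5 mM cumene hydroperoxide, 0.5 mM NADPH, 100 nM GR, 0.01% BSA, pH 7.5 Tris. NADPH fluorescence (340/450 nm) read at 0 and 15 min.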
(In general: Quantitative high-throughput screening tests each substance at several concentrations.)

Experiment [4] has as its target Luciferin 4-monooxygenase (Photinus pyralis) (UniProt P08659). Nature of the experiment: Primary firefly luciferase (FLuc) qHTS assay for identification of artifact compounds. (AID 1845220). Also: nearly all actives have a fitted effect of over 60% in size.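 As to activity change, negative = inhibition: series mostly up to about 54 µM; plate controls were DMSO vehicle for no effect and no enzyme for full effect.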 In a few lines: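 Titrated compounds were incubated 15 min at RT, protected from light, with luciferin and ATP at 10 uM; reaction started with 10 nM FLuc, luminescence imaged at 5 min, and concentration-response fitted by Hill equation.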

Experiment [5] can be described thus: Primary fluorescence-based thiol-reactive (MSTI) qHTS assay for identification of artifact compounds. (AID 1845221). Also: nearly all actives have a fitted effect of over 65% in size. Also: potency is read from the fitted curve at half-maximal effect.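 As to activity change, negative = thiol reactive: series mostly up to about 54 µM; thiol-reactive compounds lower the probe fluorescence signal.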 Put shortly: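 qHTS titration of compound; 4 uM MSTI, PBS pH 7.4, 2% DMSO; 1 h RT, dark; fluorescence 525/598 nm; normalized to Acetyl-MSTI and MSTI; 4-parameter Hill fit.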
For experiment [6], the system named is Nanoluciferase (engineered Oplophorus gracilirostris luciferase). Nature of the experiment: Primary Nanoluciferase (NLuc) qHTS assay for identification of artifact compounds. (AID 1845222).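 Also: NLuc secreted into diluted conditioned medium of S16 cells; series mostly up to about 54 µM; 0% = DMSO and -100% = no enzyme.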 In a few lines: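 qHTS format, against NLuc in S16 cell-conditioned medium. Nano-Glo substrate 1:100 was added after 15 min at room temperature. Luminescence was taken after a further 5 min.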

Values without a mark were called inactive. Inconclusive results are not listed. Active and inactive are the calls of the source. Calls follow the shape of the dose curve; as a rule, active = well fitted curve in the direction sought with a large enough effect; inconclusive = small, poorly fitted or top-dose-only effect, or another doubt; inactive = no such curve, though single readings can be large; an effect the other way counts as inactive or inconclusive.

Sequence of Phospholipid hydroperoxide glutathione peroxidase GPX4 (Homo sapiens) (P36969 whole entry, looked up): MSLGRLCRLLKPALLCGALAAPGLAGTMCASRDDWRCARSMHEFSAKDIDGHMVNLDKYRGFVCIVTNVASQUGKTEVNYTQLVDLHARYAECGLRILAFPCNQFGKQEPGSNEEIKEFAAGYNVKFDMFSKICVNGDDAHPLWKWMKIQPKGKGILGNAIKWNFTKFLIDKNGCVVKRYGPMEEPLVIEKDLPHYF

On to `COc1cc(C)c(C(=O)Oc2cc(C)c(C(=O)Oc3cc(C)c(C(=O)NC(C)C(=O)O)c(O)c3)c(O[C@@H]3O[C@H](CO)[C@@H](O)[C@H](O)[C@H]3OC(C)=O)c2)c(OC)c1` (stereo partly specified), for which the Potency result in experiment [1], in experiment [2], in experiment [3], in experiment [4], in experiment [5] and in experiment [6] was “inactive” throughout.

As to `CNC(=O)c1ccccc1Nc1cc(Nc2ccc(N3CCOCC3)cc2OC)ncc1C(F)(F)F`, the results for the Potency in experiment [1] and in experiment [5] were 2900 nM (active) and 1.5 µM (active), respectively. Besides, the Potency entry in experiment [2], in experiment [3], in experiment [4] and in experiment [6] was “inactive” in each case.

As for `C=C(C(=O)O)C1CCC2(C)CCC(O)C(=C)C2C1` (stereo unspecified), the Potency entry in experiment [1], in experiment [2], in experiment [3], in experiment [4] and in experiment [6] was “inactive” each time. Besides, the Potency in experiment [5] is 13.4 µM (active).

On to `COCCOc1cnc2ccn([C@H](C)c3nnc4c(F)cc(-c5cnn(C)c5)cn34)c(=O)c2c1`, for which the Potency entry in experiment [1], in experiment [2], in experiment [3], in experiment [4], in experiment [5] and in experiment [6] was “inactive” throughout.

For `CCCCC1CCN(CCCC(=O)c2ccccc2C)CC1`, the Potency in experiment [1] is 16300 nM (active). Further, the Potency entry in experiment [2], in experiment [3], in experiment [4], in experiment [5] and in experiment [6] was “inactive” in each case.

With `COc1cc(C)c(C(=O)O[C@H]2[C@@H](OC(C)=O)[C@H](n3ccc(=O)[nH]c3=O)O[C@@H]2CO)c(OC)c1`, the Potency entry in experiment [1], in experiment [2], in experiment [3], in experiment [4], in experiment [5] and in experiment [6] was “inactive” in each case.

`CC[C@H](CO)Nc1nc(NCc2ccc(-c3ccccn3)cc2)c2ncn(C(C)C)c2n1`: the Potency in experiment [1] is 230 nM (active). The Potency result in experiment [2], in experiment [3], in experiment [4], in experiment [5] and in experiment [6] was “inactive” in each case.

In the case of `C=CC1C(OC2OC(CO)C(O)C(O)C2O)OC=C(C(=O)OC)C1CC1CC(=O)CC(CCc2ccc(O)cc2)O1` (stereo unspecified), the Potency entry in experiment [1], in experiment [2], in experiment [3], in experiment [4], in experiment [5] and in experiment [6] was “inactive” in each case.

Consider `CC1(C)CCC2(C(=O)OC3OC(CO)C(O)C(O)C3O)CCC3(C)C(=CCC4C5(C)CCC(O)C(C)(C(=O)O)C5CCC43C)C2C1O` (stereo unspecified), for which the Potency result in experiment [1], in experiment [2], in experiment [3], in experiment [4], in experiment [5] and in experiment [6] was “inactive” each time.

With `C[C@@H]1O[C@@H](O[C@H]2[C@H](O)[C@@H](C(=O)O)O[C@@H](O[C@H]3CC[C@@]4(C)C(CC[C@]5(C)C4CC=C4C6CC(C)(C)CC[C@]6(C(=O)O)CC[C@]45C)C3(C)C)[C@@H]2O[C@@H]2OC[C@@H](O)[C@H](O)[C@H]2O)[C@H](O)[C@H](O)[C@H]1O` (stereo partly specified), in experiment [1], the outcome was “inactive [at 9.23 µM]”. The Potency entry in experiment [2] and in experiment [3] was “inactive” in each case. Besides, in experiment [4], the activity change, negative = inhibition was 1.83% [at 11.6 µM]. The activity change, negative = thiol reactive in experiment [5] is 129% [at 11.5 µM]. Also, in experiment [6], the activity, negative = inhibition is 0.398% [at 11.6 µM].

With `Cc1cnc(NC(=O)Nc2cc(Br)c(C)cc2OCC2CNCCO2)cn1` (stereo unspecified), the Potency in experiment [1] is 578 nM (active). For the same compound, the Potency entry in experiment [2], in experiment [3], in experiment [4], in experiment [5] and in experiment [6] was “inactive” each time.

As for `COc1c2c(c(C)c3c1C(=O)OC3)OC1(C)CC(O)C34OC(OC)(CC(OC(C)=O)C3(C)C1C2)OC4(C)C` (stereo unspecified), the Potency entry in experiment [1], in experiment [2], in experiment [3], in experiment [4], in experiment [5] and in experiment [6] was “inactive” each time.

As for `CC(C)S(=O)(=O)N[C@H]1CCOC[C@@H]1c1ccc(-c2ccc(C#N)s2)cc1`, the Potency result in experiment [1], in experiment [2], in experiment [3], in experiment [4], in experiment [5] and in experiment [6] was “inactive” in each case.

As for `CC1(C)CC[C@]2(CO[C@@H]3O[C@H](CO)[C@@H](O)[C@H](O)[C@H]3O)[C@@H](O)C[C@]3(C)C(=CCC4[C@@]5(C)CC[C@H](O[C@@H]6O[C@H](CO[C@@H]7O[C@H](CO[C@@H]8OC[C@@H](O)[C@H](O)[C@H]8O)[C@@H](O)[C@H](O)[C@H]7O)[C@@H](O)[C@H](O)[C@H]6O)C(C)(C)C5CC[C@]43C)[C@@H]2C1` (stereo partly specified), the activity change, negative = cell killing in experiment [1] is -16% [at 9.23 µM]. In addition, the Potency entry in experiment [2] and in experiment [3] was “inactive” each time. In experiment [4], the activity change, negative = inhibition is -4.11% [at 11.6 µM]. Also, the activity change, negative = thiol reactive in experiment [5] was 75.4% [at 11.5 µM]. Also, in experiment [6], the activity, negative = inhibition is 0.495% [at 11.6 µM].

For the compound `CN(C)c1ccc2c(c1)OC(N)=C(C#N)C2c1cccc(C(F)(F)F)c1` (stereo unspecified), the results for the Potency in experiment [1] and in experiment [5] were 916 nM (active) and 2.12 µM (active), respectively. Further, the Potency entry in experiment [2], in experiment [3], in experiment [4] and in experiment [6] was “inactive” in each case.

For `O=C(c1cccc(Cl)c1F)N1CCN(Cc2cccc(Nc3nccs3)n2)CC1`, the Potency in experiment [1] is 728 nM (active). The Potency result in experiment [2], in experiment [3], in experiment [4], in experiment [5] and in experiment [6] was “inactive” in each case.
